Screen size: about 340,000 compounds; about 2,100 (0.62%) were called active.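 The calls were made as follows: active = first-screen hits whose inhibition reached a set limit at any dose in the follow-up dose series; inconclusive = inhibition above the set first-screen limit but never retested; inactive = the rest.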 These entries were drawn from the full list. Measured potencies and affinities stand elsewhere.
Target: Rac GTPase-activating protein 1 (Homo sapiens) (UniProt Q9H0H5)
Test: MgcRacGAP GTPase-activating activity inhibitors, confirmation, biochemical, ADP Hunter fluorescence, primary and confirmatory (AID 624330);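 also: fluorescence reports GDP produced by GAP-driven GTP hydrolysis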
Settings: MgcRacGAP-stimulated Rac1 GTP hydrolysis, at 30 µM, active compounds read high, GST-tagged Rac1 F28L mutant substrate

Chain of Rac GTPase-activating protein 1 (Homo sapiens) (Q9H0H5 whole entry, looked up): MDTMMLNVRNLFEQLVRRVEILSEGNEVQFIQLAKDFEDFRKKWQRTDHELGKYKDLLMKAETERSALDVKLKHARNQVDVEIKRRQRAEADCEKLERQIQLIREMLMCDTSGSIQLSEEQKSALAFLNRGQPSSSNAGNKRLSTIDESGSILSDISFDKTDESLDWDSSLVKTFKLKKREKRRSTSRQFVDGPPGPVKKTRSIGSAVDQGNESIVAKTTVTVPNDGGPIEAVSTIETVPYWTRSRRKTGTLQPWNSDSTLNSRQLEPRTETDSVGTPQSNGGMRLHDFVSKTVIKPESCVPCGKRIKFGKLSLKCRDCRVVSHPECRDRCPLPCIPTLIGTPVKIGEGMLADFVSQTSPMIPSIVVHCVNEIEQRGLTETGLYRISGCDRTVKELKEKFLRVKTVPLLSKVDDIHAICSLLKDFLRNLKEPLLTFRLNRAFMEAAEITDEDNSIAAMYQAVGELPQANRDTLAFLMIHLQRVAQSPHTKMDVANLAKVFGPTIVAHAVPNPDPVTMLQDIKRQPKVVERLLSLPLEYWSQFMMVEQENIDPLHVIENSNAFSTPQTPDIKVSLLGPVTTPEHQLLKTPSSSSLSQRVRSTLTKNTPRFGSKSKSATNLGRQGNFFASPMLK

inhibition, inactive:
O=Cc1nc(-c2ccccc2Cl)n2ccccc12 3.46%
CSc1ccc(/C=N/N2CCN(C)CC2)cc1 11.3%
CN1CCN(/N=C/c2ccc(-c3ccccc3)cc2)CC1 13.1%
CN1CCN(/N=C/c2nc(-c3ccccc3Cl)n3ccccc23)CC1 21.2%
CN1CCN(/N=C/c2nc(-c3cccc([N+](=O)[O-])c3)n3ccccc23)CC1 12.2%
O=Cc1nc(-c2ccc(Cl)cc2)n2ccccc12 -3.25%
O=C(O)/C=C/c1nc(-c2ccccc2)n2ccccc12 16.7%
CC(C)(C)c1ccc(-c2nc(C=O)c3ccccn23)cc1 -4.54%
CSCC[C@H](NC(=O)C1CCC(CNC(=O)[C@@H]2CCCN2C(=O)OC(C)(C)C)CC1)C(=O)O (some centres not stated) 0.46%
Cc1ccccc1COCCN1CCN(S(=O)(=O)c2ccccc2)CCC1=O 12.5%
CC(C)Oc1ccc(C(=O)Nc2ccc([N+](=O)[O-])cc2)cc1 11.4%
Cc1cc(=O)oc2cc(NC(=O)c3ccccc3Cl)ccc12 9.35%
CCCc1c(C(=O)N/N=C/C=C/c2ccccc2)nnn1-c1nonc1N 15.9%
O=C(Oc1cccnc1)c1cc(S(=O)(=O)N2CCCCC2)ccc1Cl 2.68%
COc1ccc(OC(=O)c2cccc(S(=O)(=O)N3CCCC3)c2)cc1 15.8%
O=[N+]([O-])c1ccc(C2=Nn3c(Cn4nnc5ccccc54)nnc3SC2)cc1 10.3%
COc1cccc(Oc2cnc(N)nc2-c2ccc(OC)cc2O)c1 6.49%
CCOc1ccc(-c2nc(N)ncc2Oc2ccc(OC)cc2)c(O)c1 1.9%
C=C(C)COc1ccc(-c2nc(N)ncc2Oc2ccc(OC)cc2)c(O)c1 -7.13%
COc1cccc(Oc2cncnc2-c2ccc(OC)cc2O)c1 8.42%
CCOc1ccc(-c2[nH]ncc2Oc2ccccc2OCC)c(O)c1 6.69%
C=C(C)COc1ccc(-c2nc(N)ncc2Oc2ccccc2OCC)c(O)c1 10.4%
Cc1ccc(S(=O)(=O)N2CCOCC2)cc1C(=O)OCC(=O)NC1CCCC1 3.52%
CC(C)(C)NC(=O)NC(=O)COC(=O)CNC(=O)c1cccc(F)c1 0.76%
CCOC(=O)Cc1csc(NC(=O)CN2CCOCC2)n1 5.22%
O=C1NC2(CCc3ccccc32)C(=O)N1CCOc1ccc(Cl)cc1 (configuration not stated) 2.47%
CCN(C1CCS(=O)(=O)C1)S(=O)(=O)c1ccc(Cl)s1 (configuration not stated) 4.17%
CCOC(=O)C1=C(O)CSC1=Nc1cccc2ccccc12 1.02%
c1ccc2nc3ccccc3nc2c1 2.14%
COc1ccc(OC)c(CN2CCN(C(=O)c3cccc4ccccc34)CC2)c1 13.1%
Cc1ccc(CN2CCN(C(=O)c3cccc4ccccc34)CC2)cc1 23.8%
COc1cccc(CN2CCN(C(=O)c3cccc4ccccc34)CC2)c1OC 17.9%
Cc1cccc(CN2CCN(C(=O)c3cccc4ccccc34)CC2)c1 15.3%
Cc1cc(C)c(C)c(OCCCN(C)C)c1 17%
CSc1nnnn1-c1cccc(O)c1 -2.6%
Cc1cc(Cl)ccc1Oc1ncnc2onc(C)c12 4.86%
CCOCCCNC(=O)c1ccc(OC2CCN(C(C)=O)CC2)c(OC)c1 9.51%
COCc1cc(Sc2ccc(Cl)cc2)nc(C)n1 3.56%
COCc1cc(NCc2ccc(Cl)cc2)nc(C)n1 5.03%
CC(C)(C)c1ccc(C2=NC(=O)C(CC(=O)O)S2)cc1 (configuration not stated) 10.5%
CN(C1=NC(=O)C(CC(=O)O)S1)c1ccc(O)cc1 (configuration not stated) 2.49%
Cc1nn(CC(=O)NCC(C)c2ccccc2)c(=O)c2cc3occc3n12 (configuration not stated) 10%
Cc1ccc(-c2csc3ncnc(SCC(=O)c4ccc5c(c4)OCCO5)c23)cc1 1.98%
CC1Cc2ccccc2N1C(=O)COc1ccc2c(c1)OCO2 (configuration not stated) -12.8%
CC(=O)c1ccc(N2CCN(C(=S)NCc3ccco3)CC2)cc1 3.83%
CC(=O)N1CCN(c2ccc(NC(=O)c3ccco3)cc2)CC1 8.89%
CC(=O)N1CCN(c2ccc(NCc3ccc(-c4cccc(Cl)c4)o3)cc2)CC1 15%
CC(=O)N1CCN(c2ccc(NCc3ccc(-c4ccc(Br)cc4)o3)cc2)CC1 5.41%
COc1ccc(N2CCN(C(CNC(=O)OCc3ccccc3)c3ccco3)CC2)cc1 (configuration not stated) 23%
COc1ccc(C2(C)NC(=O)N(CC(=O)Nc3c(C)n(C)n(-c4ccccc4)c3=O)C2=O)cc1 (configuration not stated) -6.4%
CC(C)(C)OC(=O)C[C@@H]1C/C=C\C[C@H](CC(=O)N(CCO)Cc2ccccc2)C(=O)N[C@H](Cc2ccccc2)COC1=O -1.04%
N#C/C(=C\c1cc([N+](=O)[O-])c(N2CCOCC2)cc1N1CCOCC1)c1nc2ccccc2[nH]1 6.08%
N#C/C(=C\c1ccc(-c2ccc(C(=O)O)cc2)o1)c1nc2ccccc2[nH]1 2.64%
N#C/C(=C\c1ccc(Sc2ccccc2)o1)c1nc2ccccc2[nH]1 11.4%
N#C/C(=C\c1ccc(N2CCOCC2)c([N+](=O)[O-])c1)c1nc2ccccc2[nH]1 1.39%
CC1CN(C(=O)COC(=O)c2ccc3ccccc3c2)CC(C)O1 (configuration not stated) 8.18%
CCCCOC(=O)c1cccc(NC(=O)CC)c1 -6.05%
O=C(C[C@H]1C/C=C\C[C@H](NC(=O)OCC2c3ccccc3-c3ccccc32)C(=O)OC[C@H](Cc2ccccc2)NC1=O)N[C@H](CO)Cc1ccccc1 3.81%
CC(OC(=O)CC(C)c1ccccc1)C(=O)Nc1ccc(Cl)cn1 (configuration not stated) 4.3%
COc1ccc(/C=N/n2c(C)nc3ccccc3c2=O)cc1OC 3.76%
COc1ccc(-n2c(/C=C3\C(=O)N(C)c4ccccc43)nc3ccccc3c2=O)cc1 9.39%
COc1cc(/C=N/n2c(C)nc3ccccc3c2=O)cc(OC)c1O 7.15%
CCCc1nc2ccccc2c(=O)n1/N=C/c1ccc(O)cc1 6.59%
CCCc1nc2ccccc2c(=O)n1/N=C/c1ccccc1O 11.4%
COc1ccc(/C=C/c2nc3ccccc3c(=O)n2-c2cccc(C(=O)O)c2)cc1 6.96%
C/C=C/c1ccc(O)c(OC)c1 21.3%
COc1ccc(/C=C/c2nc(N)nc(-c3ccccc3O)n2)cc1OC 4.75%
O=C(CN1CCN(C(=O)C2CCCO2)CC1)Nc1cc(C(F)(F)F)ccc1Cl (configuration not stated) 4.9%
CCOC(=O)C1CCN(C(=O)c2cc(S(=O)(=O)N3CCCCCC3)ccc2OC)CC1 0.78%
CCCCNC(=O)NC(C(=O)OC)C12CC3CC(CC(C3)C1)C2 (configuration not stated) 0.62%
CCCN(CCC)CCNS(=O)(=O)c1ccc2c(c1)CCN2C(=O)C1CCC1 12.9%
CCCCN(CCCC)S(=O)(=O)c1ccc(NS(=O)(=O)c2ccc(NC(C)=O)cc2)cc1 5.52%
COc1ccc(-c2nn(-c3ccccc3)cc2C(=O)NC2CCCCC2C)cc1 (configuration not stated) 7.37%
CCOCCCNC(=O)C1CCCN(S(=O)(=O)c2ccc(-n3cnnn3)cc2)C1 (configuration not stated) 1.87%
CCOC(=O)c1ccc(NC(=S)NCCCn2ccnc2)cc1 -38.2%
COc1ccc(CCN2CN(S(=O)(=O)c3ccccc3)c3nc4ccccc4nc32)cc1OC 2.57%
CCOc1ccc(NC(=S)N(Cc2ccc(N(C)C)cc2)Cc2ccco2)cc1 1.67%
O=C(O)C1CCCN1S(=O)(=O)c1ccc2ccccc2c1 (configuration not stated) -1.39%
COC(=O)c1cccc(NS(=O)(=O)c2ccc(OC)c(OC)c2)c1C 4.85%
O=C(CCCc1cccs1)Nc1nc(-c2ccc(F)cc2)cs1 9.23%
O=C(c1cccs1)N1CCN(c2ncc(C(F)(F)F)cc2Cl)CC1 8.94%
O=C(Cc1ccc(Cl)cc1)Nc1ccc2c(c1)C(=O)NC2=O 10.3%
COc1ccc(-c2c(-c3ccsc3)oc(=O)c3cc(OC)c(OC)cc23)cc1 3.56%
COc1ccc(/C=N/Nc2nc3ccccc3c(=O)n2-c2ccccc2)cc1OC 8.28%
O=C(O)c1cccc(-n2c(/C=C/c3ccccc3)nc3ccccc3c2=O)c1 -7.35%
COc1ccc(/C=C/c2ccc3cccc(O)c3n2)cc1Br 5.56%
O=C(O)c1ccc(-n2c(/C=C/c3ccccc3)nc3ccccc3c2=O)cc1 -4%
CCOc1cc(/C=C/c2nc3ccccc3c(=O)[nH]2)ccc1O 11.1%
COc1cc(/C=C/c2ccc3cccc(O)c3n2)cc(OC)c1OC 3.89%
Cc1cc(C)cc(Nc2c3c(nc4ncnn24)CCC3)c1 8.12%
CCC1=C(OC(=O)N(CC)CC)N2C(=O)OC(=NCCOC)[C@]2(Cc2ccccc2)[C@H]2C1=CC[C@H]1C(=O)N(CC(=O)OC)C(=O)[C@H]12 11.9%
CN(C(=O)c1cccc(NC(=O)Cc2ccc(NC(=O)C3CCN(C(=O)C4CC4)CC3)cc2)c1)C1CCC1 6.53%
